Screens as filed in PubChem.
Compounds with a hit are over-represented: about 1.2% of the library has one in this group of screens.
LMP1 NFkB inh: reduces LMP1-driven NF-kappaB luciferase signal; inhibition, % at 12.5 µM; 350,000 tested, 0.69% active; LMP1-induced NF-kappaB luciferase reporter cells, luminescence; in the data active means inhibition above about 41%; inconclusive means no clear call, values can overlap the other calls;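 further: 0% = neutral control wells and 100% = reference inhibitor control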
SRC2 inh: inhibits human steroid receptor coactivator 2; AID 651957; 370,000 tested, 0.17% active; HEK293 GAL4-SRC2 luciferase reporter, luminescence; Q15596; inhibition, % at 9 µM;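 active means inhibition above the mean inhibition of all tested compounds plus 3 SD, set per campaign, cut at about 52% in these data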;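 further: 0% = DMSO treated cells and 100% = cells given Gossypol at 36 µM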
SRC3 inh: inhibitors of human steroid receptor coactivator 3 (SRC3); 360,000 tested, 0.17% active; Q9Y6Q9; inhibition, % at 3.6 µM; HEK293 GAL4-SRC3 luciferase reporter, luminescence; AID 588352;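 active means inhibition above a per-campaign cutoff, the mean of all compounds plus 3 SD, cut at about 60% in these data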;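 further: 0% = DMSO-treated cells and 100% = gossypol-treated cells at 36 µM; higher means less SRC3-driven luciferase light from the GAL4 reporter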
Target sequence (Q9Y6Q9 whole entry, looked up, the tested form may be a part): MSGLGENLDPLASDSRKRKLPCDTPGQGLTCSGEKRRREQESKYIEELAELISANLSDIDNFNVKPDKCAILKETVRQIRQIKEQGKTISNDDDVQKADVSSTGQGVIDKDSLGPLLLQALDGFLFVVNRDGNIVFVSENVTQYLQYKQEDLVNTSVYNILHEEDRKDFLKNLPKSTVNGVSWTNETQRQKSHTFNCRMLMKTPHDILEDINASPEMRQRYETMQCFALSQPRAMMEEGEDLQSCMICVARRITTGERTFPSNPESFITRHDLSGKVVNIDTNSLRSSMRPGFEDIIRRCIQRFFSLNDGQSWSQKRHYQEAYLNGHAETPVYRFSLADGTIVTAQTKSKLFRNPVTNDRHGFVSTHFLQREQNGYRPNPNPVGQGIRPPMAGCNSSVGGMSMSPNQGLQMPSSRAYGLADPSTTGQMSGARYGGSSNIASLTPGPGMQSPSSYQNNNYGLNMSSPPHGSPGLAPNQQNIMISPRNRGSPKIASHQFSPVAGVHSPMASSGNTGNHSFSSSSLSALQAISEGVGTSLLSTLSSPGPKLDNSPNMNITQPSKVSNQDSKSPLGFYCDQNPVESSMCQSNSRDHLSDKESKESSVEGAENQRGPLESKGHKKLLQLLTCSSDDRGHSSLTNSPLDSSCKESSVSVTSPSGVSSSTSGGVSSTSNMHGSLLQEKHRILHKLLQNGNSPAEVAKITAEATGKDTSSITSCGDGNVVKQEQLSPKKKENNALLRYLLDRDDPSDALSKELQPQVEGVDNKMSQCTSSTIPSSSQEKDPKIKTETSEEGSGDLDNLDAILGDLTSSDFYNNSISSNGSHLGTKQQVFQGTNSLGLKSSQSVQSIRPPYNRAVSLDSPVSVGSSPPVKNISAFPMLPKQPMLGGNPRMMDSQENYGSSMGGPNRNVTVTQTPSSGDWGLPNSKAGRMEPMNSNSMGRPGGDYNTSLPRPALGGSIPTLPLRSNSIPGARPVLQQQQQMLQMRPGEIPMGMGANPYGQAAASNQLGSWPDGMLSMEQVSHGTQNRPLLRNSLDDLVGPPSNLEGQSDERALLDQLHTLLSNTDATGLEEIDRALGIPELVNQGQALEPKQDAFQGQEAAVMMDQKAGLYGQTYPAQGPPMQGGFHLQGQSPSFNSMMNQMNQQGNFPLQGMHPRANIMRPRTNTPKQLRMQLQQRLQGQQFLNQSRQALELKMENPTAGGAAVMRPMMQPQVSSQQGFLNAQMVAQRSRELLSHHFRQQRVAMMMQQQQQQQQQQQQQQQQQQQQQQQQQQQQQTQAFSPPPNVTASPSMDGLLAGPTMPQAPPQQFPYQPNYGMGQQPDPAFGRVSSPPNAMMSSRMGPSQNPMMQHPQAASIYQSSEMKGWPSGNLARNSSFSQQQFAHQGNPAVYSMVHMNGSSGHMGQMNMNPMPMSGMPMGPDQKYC
LRH-1 inv ag: suppresses constitutive activity of human LRH-1 | O00482 | HEK293T StAR-luciferase reporter, LRH-1 transfected, 24 h | inhibition, % at 3.6 µM | 360,000 tested, 0.13% active | AID 602396;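 active means inhibition above the mean inhibition of all tested compounds plus 3 SD, cut at about 73% in these data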;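 further: 0% = DMSO wells and 100% = reporter-only cells lacking LRH-1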
NCOA1 inh: inhibits human SRC1 coactivator; HEK293 GAL4-SRC1 luciferase reporter, luminescence; Q15788; inhibition, % at 3.6 µM; 360,000 tested, 0.12% active; AID 588354;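 active means inhibition above the campaign mean plus 3 SD, with each screening campaign given its own cutoff, cut at about 60% in these data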;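 further: 0% = DMSO treated cells and 100% = gossypol at 36 µM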
Shn3 inh set2: reduces Shn3 3'UTR luciferase signal in osteoblasts. Clone20 osteoblast Shn3 3'UTR firefly luciferase, 24 h. inhibition, % at 12.5 µM. 360,000 tested, 0.52% active. AID 588674;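 active means mean inhibition of at least 75% with every replicate also reaching 75%; inconclusive means mean inhibition at least 75% but some replicate below; inactive means mean inhibition below 75%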;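 further: 0% = median of neutral control wells and 100% = pilot-screen positive control compound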
Active calls of the source: *; ? = inconclusive; · = no result given.

SMILES | LMP1 NFkB inh | SRC2 inh | SRC3 inh | LRH-1 inv ag | NCOA1 inh | Shn3 inh set2
O=C1C=C(c2ccccc2)C[C@@H](c2ccc3c(c2)OCO3)C1 | 3.6 | -10.8 | 4.0 | -16.8 | 3.0 | 10.6
CCc1c(C)nc2ncnn2c1NCCc1ccc(OC)c(OC)c1 | 7.5 | -8.7 | -28.8 | 13.4 | -0.5 | 55.8
CCOC(=O)C1CCCN(S(=O)(=O)c2ccc(S(=O)(=O)N3CCCC3)cc2)C1 (stereo unspecified) | 11.0 | 2.1 | -2.8 | 9.8 | 11.7 | 87.9*
COc1ccc([C@H]2OC(=O)C[C@H]2C(=O)N2CCN(c3ccccc3Cl)CC2)cc1OC | · | 11.9 | · | · | · | ·
COc1ccc(C(NC(C)=O)c2ccc3cccnc3c2O)c(OC)c1 (stereo unspecified) | 58.6* | · | 19.0 | 18.4 | 18.9 | 89.7*
COc1ccc(OC)c(S(=O)(=O)N2CCCCC2C(=O)N2CCN(c3ccccc3F)CC2)c1 (stereo unspecified) | · | 8.6 | · | · | · | ·
CS(=O)(=O)N1CCC[C@]2(CC[C@H](CCC#N)O2)C1 | · | -3.8 | · | · | · | ·
COC(=O)[C@]12CCCCC=C1N(CCc1ccc(OC)c(OC)c1)C(=O)[C@H](CC(=O)NCCc1ccccc1OC)C2 | · | 12.9 | · | -14.2 | · | ·
COc1ccc2[nH]c(C)c(CCN3C(=O)C4CC=CCC4C3=O)c2c1 (stereo unspecified) | 1.0 | -11.0 | 23.0 | 11.9 | -24.2 | 1.2
Cc1ccc([C@@H]2CC(=O)[C@@H]3CN(S(=O)(=O)c4ccccc4C)[C@H](c4ccc(Cl)cc4)C[C@@H]3N2S(=O)(=O)c2ccc(C)cc2)cc1 | -12.1 | -18.9 | -2.8 | 7.7 | 10.5 | 90.6*
Cc1ccc(C2(c3ccccc3)NC(=O)N(CC(=O)NCc3ccccc3)C2=O)cc1C (stereo unspecified) | 70.4* | 19.8 | -1.8 | 10.2 | -8.8 | 10.8
O=C(Nc1c(-c2ccc(F)cc2)nc2ncccn12)C1CC1 | · | -11.2 | · | · | · | ·
Nc1[nH]c(C(=O)c2ccccc2)c(-c2ccccc2)c1C(=O)NCCc1c[nH]c2ccccc12 | · | -10.9 | · | · | · | ·
C=CCN1[C@H](CC(C)C)COc2cccc(N3CCSCC3)c2S1(=O)=O | · | -14.7 | · | · | · | ·
COc1ccc(/C=N/NC(=O)c2cc3c(OC)ccc(OC)c3[nH]2)cc1O | 6.7 | 18.3 | -28.6 | 21.1 | -4.1 | 40.1
O=C(O)CCSCC(=O)c1ccc2c(c1)OCCO2 | 13.3 | 55.9* | 21.8 | 7.9 | 11.4 | 3.1
O=C1C(=C(c2ccccc2)N2CCOCC2)Cc2ccccc21 | 63.5* | -145.4 | 8.5 | 14.1 | -8.7 | 97.6*
O=C(OCC(=O)N1CCc2ccccc21)[C@@H]1CCCN1S(=O)(=O)c1ccccc1F | -9.0 | -3.0 | 1.2 | 7.8 | -8.5 | 18.7
Cc1ccc(S(=O)(=O)N2[C@H](c3cccc(Cl)c3)CC(=O)[C@@H]3CN(S(=O)(=O)c4ccccc4C)[C@H](c4ccc(Cl)cc4)C[C@@H]32)cc1 | -24.1 | 14.3 | 9.6 | 5.3 | -39.9 | 89.3*
CC(=O)NC(c1ccc2ccccc2c1)c1ccc2cccnc2c1O (stereo unspecified) | 48.9* | 27.1 | 42.2 | 89.9* | 48.1 | 85.3*
COC(=O)C1=C(C(=O)OC)[C@@H]2N(Cc3ccccc3)c3ccccc3[C@@]23C[C@@H](C(=O)OC)N(C(=O)c2ccc(Br)cc2)C3=N1 | 0.5 | · | -5.6 | -7.2 | -4.8 | 96.6*
CN1CCN(S(=O)(=O)c2ccc(Sc3nnnn3-c3ccccc3)c([N+](=O)[O-])c2)CC1 | -5.6 | 26.8 | 41.9 | -4.2 | 20.0 | 87.0*
C#CCN(C)Cc1ccccc1 | 1.3 | -4.6 | -19.0 | -2.3 | -5.6 | 86.1*
Cc1cccc(C)c1NC(=O)c1nc(S(=O)(=O)Cc2ccccc2)ncc1Cl | 44.3* | 7.3 | -127.5 | -17.6 | -59.4 | 96.3*
Cc1cc(/C=C2\SC(=S)N(C)C2=O)c(C)n1-c1ccc(O)cc1 | 47.5* | 72.6* | 80.6* | 72.1 | 80.2* | -37.5
SMILES | LMP1 NFkB inh | SRC2 inh | SRC3 inh | LRH-1 inv ag | NCOA1 inh | Shn3 inh set2
COC(=O)[C@H]1C[C@@]2(N3CCCCC3)c3ccccc3N(C(=O)OC(C)(C)C)[C@H]2N1C(=O)OC(C)(C)C | · | 25.3 | · | · | · | ·
Cc1ccn2c(c1)nc(=S)n2C(=O)c1ccccc1 | 49.4* | -9.7 | 1.2 | -122.1 | -42.3 | 16.3
O=C(/C=C/c1cccs1)NC(=S)NNC(=O)c1ccccc1O | -5.9 | 37.9 | 80.4* | 88.3* | 64.7* | 69.7
C(/C=C/c1ccccc1)=N/N1CCN(c2ccccc2)CC1 | -11.2 | -17.7 | -65.3 | -23.8 | -35.8 | -66.4
O=C(Nc1ccc(F)cc1)c1nn(-c2ccccc2)c(=O)cc1Cl | 7.1 | 32.9 | 15.3 | 10.9 | -13.5 | 34.4
COc1ccc(CCNc2c(C)c(C)nc3ncnn23)cc1 | 11.8 | 15.6 | 26.7 | 44.4 | 30.6 | 80.8*
COC(=O)[C@]12C[C@H](CC(=O)NCC3CCCCC3)C(=O)N(Cc3ccc(Cl)cc3Cl)C1=C[C@H](C(C)C)O[C@@H]2C1CC1 | · | 10.4 | · | · | · | ·
COc1ccc(-c2cc(-c3nnc(SCC(=O)Nc4ccccc4-c4ccccc4)n3N)[nH]n2)cc1 | · | -27.7 | · | · | · | ·
CCOC(=O)c1c(C)[nH]c(C(=O)N/N=C\c2ccccc2O)c1C | 52.2* | 11.3 | 44.8 | 22.1 | -11.8 | 53.6
COc1cc(SC)ccc1C(=O)Nc1ccccn1 | 27.8 | -24.8 | -84.3 | -105.3 | -119.3 | -56.7
COc1ccccc1CNc1nc(NCc2ccc(C(C)C)cc2)c2sccc2n1 | · | 20.0 | 16.8 | 11.9 | -21.2 | 87.5*
COc1cc(CN2CCc3ccccc3C2)ccc1O | -8.1 | 21.1 | -10.5 | 14.0 | -17.0 | 95.4*
Nc1ncnc2c(C3OC(CO)C(O)C3O)c[nH]c12 (stereo unspecified) | 91.8* | 69.5* | 94.0* | 99.5* | 94.2* | 93.0*
CC(=O)Nc1cccc(-c2cnc(N)c(C(=O)c3cccnc3)n2)c1 | 49.4* | · | 78.3* | 74.8* | 78.6* | -4.6
NNC(=O)c1cccc(COc2ccccc2Br)c1 | 3.9 | -40.2 | -75.5 | -196.0 | -142.9 | -21.7
O=C1c2c(O)ccc(O)c2C(=O)c2c(NCCNCCO)ccc(NCCNCCO)c21 | 66.7* | -362.4 | 24.0 | 35.5 | 65.1* | 92.6*
Cc1cc(Nc2ccc(OC(F)F)cc2)cc(=O)n1-c1ccc(OC(F)F)cc1 | · | -11.5 | · | · | · | ·
CCCOc1ccc(N)cc1N | 53.7* | -3.7 | -31.2 | 41.6 | -30.7 | 70.5
COc1cccc(CNc2nc(NCc3ccccc3)nc3ccsc23)c1 | · | 21.8 | -0.9 | 15.3 | 14.7 | 50.8
Cc1ccc2nc(NC(=O)c3ccccn3)sc2c1 | 81.5* | 27.9 | 12.0 | -7.4 | -6.3 | 54.5
CCN1/C(=C/C=C/c2sc3ccccc3[n+]2CC)Sc2ccccc21 | 50.2* | · | 48.1 | 54.6 | 18.0 | 94.8*
Cc1ccc(C(=O)NCC(=O)N(C)Cc2ccccc2C)s1 | -3.1 | -24.7 | -21.9 | -42.6 | -31.0 | -6.9
COC(=O)c1cc(-c2c(C)noc2C)c(=O)n2c1CCC2 | · | 8.7 | · | · | · | ·
CCOc1ccc2nc(NC(=O)c3ccccn3)sc2c1 | 57.4* | -56.0 | -69.0 | -96.5 | -109.5 | 64.9
